Consider 40 sequences from the supplement of paper PMC10681739.
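Further: Full-length recombinant human RUNX1 bound to double-stranded 36-bp genomic probes on a high-density microarray, scored as Alexa488 fluorescence per spot via anti-RUNX1 antibody, median of four replicate spots.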

Chain of RUNX1 (Q01196 whole entry): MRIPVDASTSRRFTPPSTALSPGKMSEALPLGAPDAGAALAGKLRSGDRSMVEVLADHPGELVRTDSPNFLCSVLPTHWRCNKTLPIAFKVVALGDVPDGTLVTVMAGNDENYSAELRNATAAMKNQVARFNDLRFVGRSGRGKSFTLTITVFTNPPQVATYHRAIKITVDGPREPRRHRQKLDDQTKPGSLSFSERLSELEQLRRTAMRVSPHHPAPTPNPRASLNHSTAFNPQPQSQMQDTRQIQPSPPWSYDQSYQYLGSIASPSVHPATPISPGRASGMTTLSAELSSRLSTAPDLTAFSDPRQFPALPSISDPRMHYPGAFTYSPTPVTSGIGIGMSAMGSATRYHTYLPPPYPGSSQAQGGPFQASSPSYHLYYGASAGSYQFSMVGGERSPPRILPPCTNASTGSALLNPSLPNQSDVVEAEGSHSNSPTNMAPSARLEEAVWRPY

This assay addresses RUNX1 (UniProt Q01196). As to the kind of experiment: RUNX1 binding intensity (PBM fluorescence), RUNX1 alone (arbitrary fluorescence units); higher = stronger binding. To be noted: RUNX1 concentration 2 nM; ETS1 concentration 0 nM. The procedure:
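Cooperative gcPBM on 36-bp genomic probes with neighbouring ETS1 and RUNX1 sites. Recombinant human RUNX1 (2 nM) was incubated alone or with ETS1 (25 nM) and detected with anti-RUNX1 antibody plus Alexa488 secondary. Values are medians over 4 replicate spots; the RUNX1+ETS1 data were normalised to the RUNX1-only data. The probes sit in constant array flanks that are not printed.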
For the sequence CCATTCACGGGCTTCCGCGGTGTCCCCACCCCCTAA, the RUNX1 binding intensity amounted to 1080. The value for AGCTCTAAGGTTCCGCCTGCGGGCAGCAAGCGGAGG was 920; that for GCTCTGCAGGATGTGGCTGTGACCGCAGTGAGGAGC was 1520; that for TCTCTTCCGTTCTCTGGTAGCTTTGTGGTAGCTTTG was 1350. Regarding CACTTCCTCCTCGGGGGCCTCAGAAAACCACAGGGC, the RUNX1 binding intensity is 1110. The result for ACCCCAGGTACCGGAAGACCACAATTCCCAGGAGTC reads 1020; that for AGCTTGCCGGAAGCTGGTTGTTCGCTGCGGCGACCA, 705; that for TGCAGCTTCCTGTCTGAGGCTTTGTGGTCCTTTCAT, 862. Turning to TTCAACAGGATATTGCTTTGTTACCACAGGCCCTTT, the RUNX1 binding intensity was found to be 946.

In turn, TACCCCGCCGGAAGCCCCCTGCTCTGTGGGAACCGG yielded an RUNX1 binding intensity of 894. The value for GTGGTCTCTGCCACTTCCTGTGGTGTAAACAGTCTC was 843. In turn, CTCTTCCTGCCTGTCCGTGGCTGGTGTGGTTTGCGT returned an RUNX1 binding intensity of 958. On to AGACCCGGAAGAACTTGTCCCAGTGTTGACCACACC, for which the RUNX1 binding intensity stood at 870. The result for AACAGCTTCCGGCACGGGGGCTGTGGTTGTGTTGGA reads 790. The result for AGTTTCTTCTTTCCGGTGGGTTTGTGGTCTTGCTGA reads 1390; that for GCGAGCACTTCCGGTGTGTGAGCCTGCGGTTGCTAC, 845. AAGAACCTAGAGGATGTGTGGTTTTATGTGCAGGGT gave an RUNX1 binding intensity of 914. The value for GAGCAGTGGTGGGAAATGTGGGGTTGGGGGTAAAGG was 874. The result for CCCCTCACTTCCCTCAACCCTTCCCACAAACTGGGA reads 1920; that for AGATTAGATGCAGGATGTGGTATACAAAGGCACGTT, 823.

Turning to CGGCGCGGCGGACGTTGCTGCGGTAGGACGTGCCCG, the RUNX1 binding intensity amounted to 838. The value for AGCGCCGGAAGTGTGTCTGCGTAAAACTGCGGCTCG was 740; that for GACCTGGGCAGGAAGAGCGGCATGTGGGGCCCCCTG was 714; that for ACTAGAAGCGGAAGTAGTTGTGGGCGCCTTTGCAAC was 662. The result for CCACCATCTTTCCGGCTCCCTCGCGACCACCACGAC reads 1410.

On to TACGGGAACTTCCTTTTCTTGTGGTGTGGCCGGGTC, for which the RUNX1 binding intensity was 873. The value for ACCGGATGCCGGGGCACCGCCAGATGTGGCCACGAG was 746; that for CCCTACCTCTCCTTCCTGCCACAAGGGAAAGTCACT was 1390; that for GGGAACTCACACCGGAAACCACAGAACCAAGAGTGG was 3800.

The sequence CCTACACTTCCCAGAGAACCTAGCGGTTACGCCAAC gave an RUNX1 binding intensity of 1340. The result for GCTCCTCCCGGATATAAAGCCCCAAACCACGCCACT reads 1140; that for GACAAAGAGGAAGTCCCCAAAAACCACAATAACAGT, 1570; that for AGGTCTCCGGAAGTGGGTCTGCGGCGCGCGGGATGC, 637.

CCTGACTTCCTCCTCCCCCTCCCGCCACAATTCCGC gave an RUNX1 binding intensity of 1620. The value for CCACGTAAAGGCGGAAGCGGTTGAGTGGACGCCATC was 708; that for CTGCCCACCGGAAACGATGGCGCGAGGCCGCAGAGC was 728; that for CTTAGTGTTTGAGGATGTGGGTTTTACAATCAGATC was 769.

As to GAGAAACAAACAGGATGTGGTCTCTGCCCTGGAGGA, the RUNX1 binding intensity came out at 737. The value for CCACTGCCGGAAGGGGAACTGTGGGGGTGCGCGAGT was 820; that for TTGTCAGATGGCGAAGGAAACCGCGAAATTCGCCAT was 1270.
